Read-out in experiment [1]: Transforming growth factor beta 1 (TGFb1), TGFB1 (gene 7040)
Briefly: BSK_KF3CT_TGFb1: BioMAP Diversity Plus: KF3CT Assay for Transforming growth factor beta 1 (TGFb1) Biomarker Activity (AID 2283072). To be noted: primary human keratinocytes with fibroblasts; actives raise or lower the signal. In a few lines:
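KF3CT co-culture (keratinocytes + fibroblasts), 24 h exposure → TGF-b1 ELISA → bidirectional fit, DMSO = baseline. Parallel SRB total-protein staining (0.1% SRB, 10% TCA fixation, 560 nm) for cytotoxicity.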

Read-out in experiment [2]: C-C motif chemokine 2 (Homo sapiens) (UniProt P13500)
Briefly: BSK_KF3CT_MCP1: BioMAP Diversity Plus: KF3CT Assay for Monocyte Chemoattractant Protein 1 (MCP1/CCL2) Biomarker Activity (AID 2283073). Particulars: primary human keratinocytes with fibroblasts; actives raise or lower the signal. In a few lines: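 KF3CT skin co-culture (keratinocytes/foreskin fibroblasts), 24 h post-dose; MCP-1 by ELISA; gain/loss of signal fit bidirectionally vs DMSO baseline.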

Read-out in experiment [3]: Matrix Metallopeptidase 9 (MMP9), MMP9 (gene 4318)
The experiment is described as follows: BSK_KF3CT_MMP9: BioMAP Diversity Plus: KF3CT Assay for Matrix Metallopeptidase 9 (MMP9) Biomarker Activity (AID 2283074).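 For AC50: MMP9 protein level quantified by ELISA in the co-culture.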 Particulars: primary human keratinocytes with fibroblasts; actives raise or lower the signal. In short, it runs like this:
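ELISA read-out of MMP-9 at 24 h post-dosing in a co-culture of human skin keratinocytes and foreskin fibroblasts. Gain or loss of signal was fitted in both directions against DMSO.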

Read-out in experiment [4]: urokinase plasminogen activator (uPA), PLAU (gene 5328)
Briefly: BSK_KF3CT_uPA: BioMAP Diversity Plus: KF3CT Assay for urokinase plasminogen activator (uPA) Biomarker Activity (AID 2283075). Particulars: primary human keratinocytes with fibroblasts; actives raise or lower the signal. In short, it runs like this: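 Skin co-culture (keratinocytes + foreskin fibroblasts), human primary; 24 h post-dose; uPA by ELISA; gain/loss fit vs DMSO baseline.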

Read-out in experiment [5]: CD40, CD40 (gene 958)
The experiment is described as follows: BSK_LPS_CD40: BioMAP Diversity Plus: LPS Assay for CD40 Biomarker Activity (AID 2283076). To be noted: primary human HUVEC with PBMC; actives raise or lower the signal. In short, it runs like this:
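ELISA readout of CD40 in HUVEC/PBMC co-culture (BSK_LPS system), 24 h post-dosing; bidirectional curve fit, DMSO baseline; parallel SRB total-protein staining for cytotoxicity.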

Read-out in experiment [6]: E-selectin (Homo sapiens) (UniProt P16581)
Briefly: BSK_LPS_Eselectin: BioMAP Diversity Plus: LPS Assay for Eselectin Biomarker Activity (AID 2283077). To be noted: primary human HUVEC with PBMC; actives raise or lower the signal. In a few lines: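 ELISA readout of E-selectin, 24 h post-dose, HUVEC + PBMC co-culture (LPS system). Gain or loss of signal vs DMSO baseline, bidirectional fit.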

A short description of experiment [7]: BSK_LPS_SRB: Viability Assessment in the BioMAP Diversity Plus: LPS Assay (AID 2283079).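 Note: total protein by sulforhodamine B absorbance as a cytotoxicity measure; measured one day after compound addition.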 To be noted: primary human HUVEC with PBMC. In a few lines: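 HUVEC + PBMC co-culture, LPS-stimulated; compound 24 h. 10% TCA fix, 0.1% SRB stain, A560. Bidirectional fit vs DMSO.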
Read-out in experiment [8]: Interleukin-1 alpha (IL1a), IL1A (gene 3552)
Briefly: BSK_LPS_IL1a: BioMAP Diversity Plus: LPS Assay for Interleukin-1 alpha (IL1a) Biomarker Activity (AID 2283080). Particulars: primary human HUVEC with PBMC; actives raise or lower the signal. In a few lines: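 HUVEC/PBMC co-culture, LPS system; 24 h after dosing; IL-1a by ELISA; gain or loss of signal fitted bidirectionally vs DMSO baseline.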

Read-out in experiment [9]: Monocyte Chemoattractant Protein-1 (MCP1), CCL2 (gene 6347)
The experiment is described as follows: BSK_LPS_MCP1: BioMAP Diversity Plus: LPS Assay for Monocyte Chemoattractant Protein-1 (MCP1) Biomarker Activity (AID 2283081).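 For AC50: secreted MCP-1 protein quantified by ELISA in culture supernatant.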 To be noted: primary human HUVEC with PBMC; actives raise or lower the signal. In a few lines:
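ELISA read-out of MCP-1 after 24 h chemical dosing of a human umbilical vein endothelial cell/peripheral blood mononuclear cell co-culture stimulated with LPS. Gain or loss of signal fitted relative to DMSO controls.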

Experiment [10] is described as follows: BSK_LPS_PGE2: BioMAP Diversity Plus: LPS Assay for Prostaglandin E2 (PGE2) Biomarker Activity (AID 2283082).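 For AC50: secreted prostaglandin E2 measured by ELISA in LPS-stimulated co-culture.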 Particulars: primary human HUVEC with PBMC; actives raise or lower the signal. In a few lines:
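Compounds were added to the LPS co-culture of endothelium and PBMC, and PGE2 was measured by ELISA after 24 h. Responses in either direction were fitted with DMSO as baseline.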

Read-out in experiment [11]: Macrophage colony-stimulating factor (MCSF), CSF1 (gene 1435)
The experiment is described as follows: BSK_LPS_MCSF: BioMAP Diversity Plus: LPS Assay for Macrophage colony-stimulating factor (MCSF) Biomarker Activity (AID 2283083). Particulars: primary human HUVEC with PBMC; actives raise or lower the signal. In short, it runs like this:
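HUVEC + PBMC co-culture (human primary), 24 h post-dose; M-CSF by ELISA; gain/loss of signal fitted bidirectionally vs DMSO baseline.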

Read-out in experiment [12]: Tissue Factor, F3 (gene 2152)
The experiment is described as follows: BSK_LPS_TissueFactor: BioMAP Diversity Plus: LPS Assay for Tissue Factor Biomarker Activity (AID 2283084). To be noted: primary human HUVEC with PBMC; actives raise or lower the signal. In a few lines:
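HUVEC/PBMC co-culture, LPS-activated; CD142 ELISA read 24 h post-dose; bidirectional curve fit vs DMSO negative control.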

Read-out in experiment [13]: Tumor necrosis factor (Homo sapiens) (UniProt P01375)
Briefly: BSK_LPS_TNFa: BioMAP Diversity Plus: LPS Assay for Tumour Necrosis Factor alpha (TNFa) Biomarker Activity (AID 2283085).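 For AC50: TNFa protein level quantified by ELISA in the co-culture.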 Particulars: primary human HUVEC with PBMC; actives raise or lower the signal. In a few lines: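 Cells (umbilical vein endothelium plus peripheral blood mononuclear cells) were dosed with chemical, incubated 24 h, then TNFa was quantified by ELISA; values derive from bidirectional fitting with DMSO as baseline.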

Read-out in experiment [14]: Vascular cell adhesion molecule 1 (VCAM1), VCAM1 (gene 7412)
The experiment is described as follows: BSK_LPS_VCAM1: BioMAP Diversity Plus: LPS Assay for Vascular cell adhesion molecule 1 (VCAM1) Biomarker Activity (AID 2283086). To be noted: primary human HUVEC with PBMC; actives raise or lower the signal. In a few lines:
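Cells are dosed in an LPS-stimulated endothelial/mononuclear co-culture and, after 24 h, VCAM-1 is quantified by ELISA. Activity in either direction is fitted relative to the DMSO negative control.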

Read-out in experiment [15]: CD38, CD38 (gene 952)
Briefly: BSK_SAg_CD38: BioMAP Diversity Plus: SAg Assay for CD38 Biomarker Activity (AID 2283087). Particulars: primary human HUVEC with PBMC; actives raise or lower the signal. In a few lines:
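CD38 quantified by ELISA (fluorescence) in a superantigen-activated endothelial cell–PBMC co-culture at 24 h post-dose. Activity fitted in both directions relative to DMSO; parallel SRB and Alamar Blue cytotoxicity read-outs.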

Read-out in experiment [16]: CD40, CD40 (gene 958)
Briefly: BSK_SAg_CD40: BioMAP Diversity Plus: SAg Assay for CD40 Biomarker Activity (AID 2283088). To be noted: primary human HUVEC with PBMC; actives raise or lower the signal. In a few lines:
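HUVEC/PBMC co-culture, 24 h post-dose; CD40 by ELISA, fluorescence intensity; bidirectional fit vs DMSO negative control.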

Read-out in experiment [17]: CD69, CD69 (gene 969)
The experiment is described as follows: BSK_SAg_CD69: BioMAP Diversity Plus: SAg Assay for CD69 Biomarker Activity (AID 2283089).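 For AC50: cell surface CD69 protein quantified by ELISA with fluorescence detection.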 Particulars: primary human HUVEC with PBMC; actives raise or lower the signal. In a few lines: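 HUVEC co-cultured with PBMC were dosed with chemical, and CD69 was measured by ELISA with fluorescence read-out 24 h later. Bidirectional curve fitting used DMSO as negative control and activity baseline.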

Read-out in experiment [18]: Monocyte Chemoattractant Protein-1 (MCP1), CCL2 (gene 6347)
Briefly: BSK_SAg_MCP1: BioMAP Diversity Plus: SAg Assay for Monocyte Chemoattractant Protein-1 (MCP1) Biomarker Activity (AID 2283090). Particulars: primary human HUVEC with PBMC; actives raise or lower the signal. In short, it runs like this: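 Values derive from bidirectional fitting of ELISA-measured MCP1 against DMSO controls. Readings were taken 24 h after dosing human vascular endothelial cells co-cultured with peripheral blood mononuclear cells under superantigen stimulation.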

Read-out in experiment [19]: E-selectin (Homo sapiens) (UniProt P16581)
Briefly: BSK_SAg_Eselectin: BioMAP Diversity Plus: SAg Assay for Eselectin Biomarker Activity (AID 2283091). To be noted: primary human HUVEC with PBMC; actives raise or lower the signal. In short, it runs like this: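 E-selectin ELISA readout at 24 h post-dosing in human umbilical vein endothelial cell/PBMC co-culture; gain or loss of signal fitted relative to DMSO baseline.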

Consider 5 compounds from PubChem BioAssay (EPA / NIEHS).

Active and inactive are the calls of the source. Rule for the calls: active = hit-call score of the fitted dose curve at least 0.9, where 1 is the maximum; inactive = score below 0.9.

Chain of Tumor necrosis factor (Homo sapiens) (P01375 whole entry, looked up): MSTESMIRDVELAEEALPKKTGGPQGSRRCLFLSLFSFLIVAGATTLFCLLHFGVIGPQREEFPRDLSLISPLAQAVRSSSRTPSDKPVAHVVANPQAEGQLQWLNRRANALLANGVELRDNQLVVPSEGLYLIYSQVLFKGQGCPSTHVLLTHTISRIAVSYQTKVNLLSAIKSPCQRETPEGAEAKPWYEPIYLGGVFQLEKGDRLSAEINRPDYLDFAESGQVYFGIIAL
Chain of E-selectin (Homo sapiens) (P16581 whole entry, looked up): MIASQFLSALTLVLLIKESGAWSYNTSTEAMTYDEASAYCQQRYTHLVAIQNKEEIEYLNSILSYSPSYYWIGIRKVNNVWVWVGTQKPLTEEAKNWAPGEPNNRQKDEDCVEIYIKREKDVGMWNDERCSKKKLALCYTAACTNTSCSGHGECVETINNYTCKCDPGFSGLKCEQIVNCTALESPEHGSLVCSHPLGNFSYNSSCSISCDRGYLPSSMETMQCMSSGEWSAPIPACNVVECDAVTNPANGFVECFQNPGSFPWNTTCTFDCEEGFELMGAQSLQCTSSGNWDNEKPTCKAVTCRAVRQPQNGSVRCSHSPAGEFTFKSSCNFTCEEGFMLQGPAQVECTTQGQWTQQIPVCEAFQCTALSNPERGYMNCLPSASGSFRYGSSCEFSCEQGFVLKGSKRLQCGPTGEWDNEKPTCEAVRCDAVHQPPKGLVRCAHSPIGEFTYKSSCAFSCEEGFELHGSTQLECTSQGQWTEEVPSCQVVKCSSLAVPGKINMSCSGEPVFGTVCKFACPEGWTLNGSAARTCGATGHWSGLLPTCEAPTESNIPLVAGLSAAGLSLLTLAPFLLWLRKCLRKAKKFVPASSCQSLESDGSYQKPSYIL

Take `NC(=O)N(O)[C@@H]1C=C[C@H](Oc2cccc(Oc3ccc(F)cc3)c2)C1`: the result in experiment [1], in experiment [2], in [3], in experiment [4], in experiment [5] and in [6] was inactive. Further, the outcome in experiment [8], in experiment [9], in [11], in [12], in [13] and in experiment [14] was inactive. In addition, the result in [16], in [17], in experiment [18] and in experiment [19] was inactive. Moreover, the concentration at half-maximal activity (AC50) in [7] is 3.97 µM (active); in [10], 8.49 µM (active); in experiment [15], 26.3 µM (active).
Regarding `Oc1cccc(O)c1`, the outcome in experiment [2], in experiment [3], in experiment [4], in [5], in [6] and in experiment [7] was inactive. The outcome in experiment [8], in experiment [9], in experiment [10], in [11], in [12] and in experiment [13] was inactive. The result in [14], in experiment [15], in [16], in experiment [17] and in experiment [18] was inactive.
Consider `CCCOc1sc(C(=O)N2CCC(c3cc(CN)ccc3F)CC2)c(C)c1Br`, for which the concentration at half-maximal activity (AC50) in [1] is 8.97 µM (active); in [2], 9.27 µM (active); in [3] it was 5.74 µM (active); in experiment [4], 10.2 µM (active); in experiment [5], 7.91 µM (active); in experiment [6] it was 11.1 µM (active). In addition, the AC50 in [7] was 5.93 µM (active); in [8], 8.61 µM (active); in experiment [9], 9.2 µM (active); in experiment [10] it was 12.5 µM (active); in experiment [11], 10.7 µM (active); in [12] it was 13.1 µM (active). The AC50 in experiment [13] is 13.4 µM (active); in experiment [14], 7.57 µM (active); in experiment [15], 6.1 µM (active); in [16], 9.53 µM (active); in [17], 8.27 µM (active); in experiment [18], 8.39 µM (active). The AC50 in [19] was 6.75 µM (active).
As for `O=[N+]([O-])c1ccc(O)cc1`, the result in experiment [1], in experiment [2], in experiment [3], in experiment [4], in experiment [5] and in experiment [6] was inactive. Further, the result in experiment [7], in experiment [8], in [9], in [10], in [11] and in [12] was inactive. For the same compound, the result in experiment [13], in [14], in [15], in experiment [16], in [17] and in [18] was inactive.
With `CC(C)(C)c1cccc(C(C)(C)C)c1O`, the AC50 in experiment [1] was 36.1 µM (active); in experiment [2], 34.4 µM (active); in experiment [3] it was 36.7 µM (active); in experiment [4], 39 µM (active). The result in [5], in experiment [6], in experiment [7], in [8], in [9] and in experiment [10] was inactive. Also, the outcome in experiment [11], in experiment [12], in [13], in experiment [14], in experiment [15] and in experiment [16] was inactive. Besides, the outcome in [17] and in experiment [18] was inactive.
